Results on 40 molecules are retold here after PubChem BioAssay (NCATS).

SMILES strings stand for the structures. Results filed as inconclusive are left out. Where a call stands in place of a potency, no number is given. Active and inactive are the calls of the source. Calls come from the whole dose curve; as a rule, active = well fitted cell-killing curve with a large enough effect; inconclusive = small, poorly fitted or top-dose-only effect; inactive = flat fitted curve, though single readings scatter.
Potency is the fitted concentration of half-maximal effect.

This assay in a line: qHTS of pediatric cancer cell lines to identify multiple opportunities for drug repurposing: Primary screen for TC32 cells (AID 1347089). Note: nearly all actives have a fitted effect of over 60% in size. The note with it: TC32 Ewing sarcoma viability, CellTiter-Glo luminescence, 48 h; series mostly up to 45.8 µM. The source says: Drug repurposing or repositioning has been offered as a strategy for drug development in oncology programs. This approach has special potential for childhood cancers and other rare or orphan diseases, where the expected return on new drug development has been a disincentive to pharmaceuticals.
In this project we exploit the poly-pharmacology of drugs to discover new indications via phenotypic screening of a panel of 19 well-characterized cell lines derived from solid tumors seen in children and adolescents. The goal is to identify approved drugs with previously unrecognized anticancer properties that has the potential to reveal new mechanisms and biological processes involved in carcinogenesis or drug resistance. We employed a titration-based paradigm (quantitative high-throughput screening or qHTS), where all compounds were tested at multiple concentrations for their effect on cell viability. Concentration-response curves (CRCs) were derived directly from the primary screen, and both potency and efficacy values were used to identify compounds with robust bioactivity profiles. We screened the NIH Chemical Genomics Center (NCGC) Pharmaceutical Collection (NPC) and Mechanism Interrogation Plate (MIPE) small molecule collections of approved and investigational compounds against these cell lines; and measured metabolically active cells after 48 hours of compound treatment as a proxy for cell viability.
Assay Submitter: Nathalia J. Martinez, National Center for Advancing Translational Sciences, National Institutes of Health, Rockville, MD, USA; email: natalia.martinez@nih.gov
[1] Shen, M et al. Quantitative high-throughput phenotypic screening of pediatric cancer cell lines identifies multiple opportunities for drug repurposing. Oncotarget 2017 Dec 19;9(4):4758-4772. PMID 29435139.
The cells were obtained from University of North Carolina (UNC), Pediatric Preclinical Testing Program (PPT), and Coriell Institute (CI).
qHTS cell viability assay:
Cells were assayed in growth media at a density of 500-1,000 cells/well. Five microliters of cells were dispensed into 1,536-well, white, solid-bottom, TC-treated plates (Greiner Bio One) using a multidrop dispenser and incubated at 37 degrees C, 5% CO2, under a humidified atmosphere for 5 hours. Twenty-three nanoliters of compounds and controls (neutral control DMSO or positive control bortezomib at final concentration of 2.3 uM) were subsequently transferred by Kalypsys pintool. For primary screens, the MIPE collection was tested at 11-point dilutions (final concentrations range from 0.78 nM to 46 µM) and the NPC collection at 8-point dilutions (final concentrations range from 0.59 nM to 46 µM). Compounds tested in follow-up screens were assayed at 11-point dilutions. Cells were incubated for 48 hours, followed by addition of 3 uL of CellTiter-Glo (Promega). After a 15min incubation at room temperature, samples were analyzed for luminescence intensity using a ViewLux High-throughput CCD imager equipped with clear filters.
In general terms: Quantitative high-throughput screening tests each substance at several concentrations.
As to `C=CC[N+]1([C@H]2C[C@H]3[C@@H]4CC[C@H]5C[C@H](O)[C@@H](N6CCOCC6)C[C@]5(C)[C@@H]4CC[C@]3(C)[C@H]2OC(C)=O)CCCC1`, the Potency result was “inactive”.
For `CN[C@@H]1[C@@H](O)[C@@H](O[C@@H]2[C@@H](O)[C@H](O[C@H]3O[C@H](CN)[C@@H](O)[C@H](O)[C@@H]3O)[C@@H](N)C[C@@H]2NC(=O)[C@@H](O)CN)OC[C@]1(C)O`, the Potency entry was “inactive”.
Then `CCC[C@@H](NC(=O)[C@@H]1[C@H]2CCC[C@@H]2CN1C(=O)[C@@H](NC(=O)[C@@H](NC(=O)c1cnccn1)C1CCCCC1)C(C)(C)C)C(=O)C(=O)NC1CC1`, with “inactive”; and `O=C(O)c1nc(=O)[nH]c(=O)[nH]1`, with “inactive”.
The same measure for `CC(NCCc1ccc(O)cc1)C(O)c1ccc(O)cc1` (stereo not given): “inactive”.
The same measure for `Cc1ccccc1C(=O)c1ccc(Nc2ccc(Br)cc2N)cc1Cl`: “inactive”.
Regarding `CN1C(=O)C[C@H](C(=O)N[C@@H](Cc2cnc[nH]2)C(=O)N2CCC[C@@H]2C(N)=O)NC1=O`, the Potency result is “inactive”.
Then `CC[C@H](C)n1cc(C)c2c(C(=O)NCc3c(C)cc(C)[nH]c3=O)cc(-c3ccc(N4CCNCC4)nc3)cc21`, with “inactive”.
Then `O=C1CN2Cc3c(ccc(Cl)c3Cl)N=C2N1`, with “inactive”; and `O=C(c1ccc(C(=O)N2CCC(N3CCCC3)CC2)c(Nc2ccccc2)c1)N1CCC(N2CCCC2)CC1`, with “inactive”; and `COc1ccc(-c2ccc3ncc4c(c3c2)n(-c2ccc(N3CCNCC3)c(C(F)(F)F)c2)c(=O)n4C)cn1`, with 16.5 nM (active).
The same measure for `Cc1cnc(Nc2cccc(CN3CCOCC3)c2)nc1Nc1cccc(S(=O)(=O)NC(C)(C)C)c1`: “inactive”.
With `CO[C@H]1O[C@@H]2O[C@@]3(C)CC[C@@H]4[C@@H](C)CC[C@@H]([C@H]1C)[C@@]24OO3`, the Potency entry is “inactive”.
The same measure for `C[C@@H]1[C@H](O)[C@@H](C)C=CC=CC=CC=CC=CC=CC=C[C@H](O[C@@H]2O[C@H](C)[C@H](O)[C@H](N)[C@@H]2O)C[C@@H]2O[C@](O)(C[C@@H](O)C[C@@H](O)[C@H](O)CC[C@@H](O)C[C@@H](O)CC(=O)O[C@H]1C)C[C@H](O)[C@@H]2C(=O)O`: 2940 nM (active); for `COc1cc2c(cc1OC)CC(=O)N(CCCN(C)C[C@H]1Cc3cc(OC)c(OC)cc31)CC2`: “inactive”.
With `COC(=O)[C@H](c1ccccc1Cl)N1CCc2sccc2C1`, the Potency result was “inactive”.
The same measure for `O=[N+]([O-])c1ccc(Nc2ccccc2-c2ccccc2)c2nonc12`: “inactive”; for `COc1c(C)cnc(Cn2cnc3c(Cl)nc(N)nc32)c1C`: 1170 nM (active).
The same measure for `CC[C@]1(O)C[C@H]2CN(CCC3=c4ccccc4=N[C]3[C@@](C(=O)OC)(c3cc4c(cc3OC)N(C)[C@H]3[C@@](O)(C(N)=O)[C@H](O)[C@]5(CC)C=CCN6CC[C@]43[C@@H]65)C2)C1`: 58.7 nM (active); for `CN1CC(=O)NC1=NC(=O)Nc1cccc(Cl)c1`: “inactive”; for `CCCCCCCCCCCCCC(=O)N[C@H](CO)[C@H](O)c1ccc([N+](=O)[O-])cc1`: “inactive”.
Turning to `COc1cc([C@@H]2c3cc4c(cc3[C@@H](O[C@@H]3O[C@@H]5CO[C@@H](C)O[C@@H]5[C@H](O)[C@@H]3O)[C@H]3COC(=O)[C@H]23)OCO4)cc(OC)c1O`, the Potency is 1040 nM (active).
The same measure for `CN[C@@H](C)[C@H]1[C@H](O)C[C@@]2(C)[C@@H]3CC[C@H]4C(C)(C)[C@@H](NC)CC[C@@]45C[C@@]35CC[C@]12C`: “inactive”; for `N#CC1(c2cccc(C(=O)Nc3cc(Oc4ccc5nc(NC(=O)C6CC6)sc5n4)ccc3F)c2Cl)CC1`: “inactive”.
The same measure for `NS(=O)(=O)c1ccc(Nc2nc(OCC3CCCCC3)c3[nH]cnc3n2)cc1`: “inactive”; for `Cc1ccc(C(=O)N(CCCN)[C@@H](c2nc3cc(Cl)ccc3c(=O)n2Cc2ccccc2)C(C)C)cc1`: 16.5 nM (active).
Then `CCC(C)SSc1ncc[nH]1` (stereo not given), with “inactive”; and `CC(C)(CO)[C@@H](O)C(=O)NCCC(=O)O`, with “inactive”.
On to `O=C(O)CCC=CCC[C@@H]1[C@H](N2CCCCC2)[C@@H](O)C[C@@H]1OCc1ccc(-c2ccccc2)cc1`, for which the Potency entry was “inactive”.
The same measure for `NC(=O)c1ncn([C@@H]2O[C@H](CO)[C@@H](O)[C@@H]2O)n1`: “inactive”; for `Clc1ccc(COC(Cn2ccnc2)c2ccc(Cl)cc2Cl)c(Cl)c1` (stereo not given): “inactive”.
With `CC1CCN(c2cc(N3CCN(C)CC3)ccc2NC(=O)c2cc(C#N)c[nH]2)CC1`, the Potency result was “inactive”.
The same measure for `C=C1c2cccc(O)c2C(O)=C2C(=O)[C@@]3(O)C(O)=C(C(N)=O)C(=O)[C@@H](N(C)C)[C@@H]3[C@@H](O)[C@H]12`: “inactive”; for `O=C(CC12CC3CC(CC(C3)C1)C2)Nc1cccc2nc(NCCNCCO)ccc12`: “inactive”.
The same measure for `CN(CC=CC#CC(C)(C)C)Cc1cccc2ccccc12`: “inactive”; for `COc1ccc2c(c1)CC[C@H]1[C@@H]2CC[C@]2(C)[C@@H](NCCCCCCN3C(=O)C=CC3=O)CC[C@H]12`: “inactive”.
The same measure for `CNC1[C@H](O)C(O[C@@H]2C(O)C(O[C@H]3O[C@H]([C@@H](C)NC)CC[C@H]3N)[C@@H](N)C[C@H]2N)OC[C@]1(C)O` (stereo not given in full): “inactive”.
Turning to `OC[C@H]1O[C@@H](OCCc2ccc(O)cc2)[C@H](O)[C@@H](O)[C@H]1O`, the Potency result was “inactive”.
The same measure for `CCOC(=O)c1c(CSc2ccccc2)n(C)c2cc(Br)c(O)c(CN(C)C)c12`: “inactive”.
On to `CN(C)CCCNC(=O)c1ccc(-c2cc(O)c3ncccc3c2)cc1`, for which the Potency result is “inactive”.
